Target: Protein kinase C gamma type (Homo sapiens) (UniProt P05129)
Settings: at 0.1 µM
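Also: values are mean percent inhibition of PKC gamma.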

Structure (SMILES) | inhibition
O=C(Nc1ccc(Oc2ccc3[nH]c(NC(=O)c4ccco4)nc3c2)cc1)Nc1cc(C(F)(F)F)ccc1F | 2.16%
Cc1ccc(Nc2ccnc(Nc3cccc(C(N)=O)c3)n2)cc1O | 4.85%
CCCN1CCCC(c2ccc(Nc3nc(Nc4cc(F)ccc4C(N)=O)c4cc[nH]c4n3)c(OC)c2)C1 (stereo not given) | 5.05%
CC(C)c1ccc2c(c1)NC(=O)/C2=N/Nc1ccc(S(N)(=O)=O)cc1 | -0.1%
NS(=O)(=O)c1ccc(-c2cc3ccncc3cc2OCc2ccccc2)cc1 | 1.21%
CN1CCN(C(=O)c2ccc(NC(=O)Nc3ccc(N(C)c4ccnc(Nc5ccc(CS(C)(=O)=O)cc5)n4)cc3)cc2)CC1 | 2.19%
CN(c1ccc(NC(=O)Nc2ccc(OC(F)(F)F)cc2)cc1)c1ccnc(Nc2cccc(S(N)(=O)=O)c2)n1 | 2.48%
CS(=O)(=O)CCNCc1nc(-c2ccc3ncnc(Nc4ccc(OCc5cccc(C(F)(F)F)c5)cc4)c3c2)cs1 | 0.96%
Nc1nccc(C#Cc2cncnc2Nc2ccc(OCc3cccc(F)c3)c(Cl)c2)n1 | 5%
COc1ccc(-c2nn3ncccc3c2-c2ccnc(Nc3cccc(C(F)(F)F)c3)n2)cc1 | 2.97%
Cc1cc(Cl)cc2c1NC(=O)C2=NNc1ccc(S(N)(=O)=O)cc1 | 0.4%
Cc1ccc(O)cc1Nc1ccnc2ccc(S(C)(=O)=O)cc12 | 0.83%
CCn1c(-c2nonc2N)nc2ccc(F)cc21 | 4.75%
COc1cc2ncnc(Nc3ccc4c(cnn4Cc4ccccc4)c3)c2cc1OC | 2.66%
Cc1nc(-c2ccccc2)n2nc(NCCCN3CCOCC3)ncc12 | 2.71%

Source: ChEMBL document CHEMBL1961873, “Compounds: GSK PKIS; Assays: Nanosyn kinase panel” (2012)
